# Only some compounds are listed: those with a hit (about 2.5% of all), similar ones and a draw of the others.
# Cruzain inh Det: cruzain (T. cruzi) inhibition with detergent | P25779 | purified cruzain, Z-FR-AMC fluorescence, 0.01% Triton | Potency, µM, inactives show max response, negative = inhibition, most hits filed as inhibitors | 200,000 tested, 0.43% active | AID 1478;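 further: plate controls were neutral wells for no effect and buffer without enzyme for full effect; nearly all actives have a fitted effect of over 40% in size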
# Target sequence (P25779 123-467 limits assumed): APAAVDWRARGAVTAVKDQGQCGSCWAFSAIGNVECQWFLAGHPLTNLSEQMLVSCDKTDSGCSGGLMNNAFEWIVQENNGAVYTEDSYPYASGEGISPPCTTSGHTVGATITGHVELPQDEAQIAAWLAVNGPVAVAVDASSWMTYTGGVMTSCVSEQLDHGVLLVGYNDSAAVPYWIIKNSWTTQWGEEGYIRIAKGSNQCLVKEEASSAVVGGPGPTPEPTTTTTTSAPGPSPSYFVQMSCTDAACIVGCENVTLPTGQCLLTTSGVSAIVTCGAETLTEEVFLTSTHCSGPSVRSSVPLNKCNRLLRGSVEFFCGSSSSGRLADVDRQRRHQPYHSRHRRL
#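 15 min RT preincubation of 1.5 nM cruzain with compound, then 2 uM Z-FR-AMC added; kinetic AMC fluorescence, 60 s delta. Triton X-100 0.01%, pH 5.5.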
# Cruzain noTriton: cruzain (T. cruzi) inhibition without detergent | P25779 | purified cruzain, Z-FR-AMC fluorescence, no detergent | Potency, µM, without a hit: max response, negative = inhibition, most hits filed as inhibitors | 200,000 tested, 2.3% active | AID 1476;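 further: plate controls were enzyme without inhibitor for no effect and buffer without enzyme for full effect; nearly all actives have a fitted effect of over 40% in size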
#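 Detergent-free condition (0.00005% Triton X-100) in acetate buffer pH 5.5 with DTT. 1.5 nM enzyme and compound were pre-mixed 15 min, then 2 uM Z-FR-AMC substrate added; reaction progress from fluorescence change between first and third reads (60 s).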
# Starred values were filed as active, the others as inactive; u = inconclusive. The call rests on the fitted dose curve; in most records, active means well fitted curve in the direction sought with a large enough effect; inconclusive means small, poorly fitted or top-dose-only effect, or another doubt; inactive means no such curve, though single readings can be large; an effect the other way counts as inactive or inconclusive. Potency means the concentration at half of the fitted maximal effect.
SMILES,Cruzain inh Det,Cruzain noTriton
COc1ccc(-c2cc(C(F)(F)F)nc(SCCC(=O)Nc3ccc(OC)c(OC)c3)n2)cc1,-5.7%,u
CCOP(=O)(OCC)C(Nc1ccccc1)c1ccc2c(c1)OCO2 (centres undefined),0.5%,12.6µM*
Cn1cc(CN(C(=O)Nc2ccccc2)C2CCCCC2)c2ccccc21,-7.5%,-3.4%
CCCCNC(=O)CC1C(=O)N(Cc2ccccc2)C(C)c2nc3ccccc3n21 (centres undefined),-22.8%,12.6µM*
O=C1CN(C(=O)CSc2nnc(-c3ccccc3)n2Cc2ccc3c(c2)OCO3)c2ccccc2N1,28.2µM*,12.6µM*
COC(=O)c1ccc(C(NC(=O)OCc2ccccc2)/C(F)=C/[C@@H](C)C(=O)NCc2ccc(-c3ccccc3)cc2)cc1 (some centres undefined),2.1%,10µM*
CN(C)c1ncc2nc(-c3ccccc3)c(=O)n(Cc3cccs3)c2n1,4.2%,-1.6%
CC(C)C(NC(=O)c1ccco1)C(=O)NCC(c1ccco1)N1CCCCC1 (centres undefined),14.1µM*,u
Cc1ccc2c(c1)C(c1ccc([N+](=O)[O-])cc1)=NNC(c1ccc(Br)cc1)=N2,-0.3%,u
Cc1[nH]nc(-c2ccc(OCc3cnn(-c4ccccc4)c3)c(C)c2O)c1Oc1ccccc1,8.2%,12.6µM*
O=C(CSc1nc2ccccc2[nH]1)N1c2ccccc2Sc2ccccc21,-6.0%,-3.1%
Cc1no[n+]([O-])c1COc1ccc(/C=C2\NC(=S)NC2=O)cc1,-6.7%,31.6µM*
CC(/C=C/C=C(C)/C=C/C(=O)O)=C\C=C\C=C(C)\C=C\C=C(C)\C=C\C(=O)O,-14.0%,u
C/C(=N\NC(=O)c1ccc([N+](=O)[O-])c(C)c1)c1ccccc1Cl,-2.5%,14.8%
CC(/C=N/Nc1nnc2c(n1)[nH]c1ccccc12)=C\c1ccco1,-1.8%,10µM*
CCSc1nnc(NC(=O)c2ccccc2)s1,-2.2%,4.6%
Cc1cc(C(=O)CSc2n[nH]c(-c3ccccc3F)n2)c(C)n1Cc1cccs1,-8.2%,15.8µM*
Cc1nn(C)c(C)c1S(=O)(=O)N(CC(=O)Nc1ccc(F)cc1F)c1ccc(C(C)C)cc1,-0.9%,3.6%
O=C(NNc1nc2ccc(Cl)cc2s1)c1cc(-c2cccs2)nc2ccccc12,1.6%,7.94µM*
COc1cccc(NC(=O)/C(C#N)=C\c2cn(Cc3ccc(Cl)cc3)c3ccccc23)c1,-2.7%,10µM*
Cc1ccc(C)c(CNC(=O)c2cnc3sc(N4CCCC4)nn3c2=O)c1,-2.9%,-2.1%
CCOC(=O)c1sc(-c2ccc(Br)cc2)cc1N,-5.6%,-2.1%
Cc1ccc(C)n1N1C(=O)/C(=C\c2ccc(Cl)cc2)SC1=S,-5.6%,u
COc1ccc(N2CCN(Cc3nc4c(c(=O)[nH]c(=O)n4C)n3Cc3ccccc3F)CC2)cc1,-2.4%,5.8%
Cc1c(Cl)c(S(N)(=O)=O)cc(S(N)(=O)=O)c1NC(=O)c1ccc(Cl)cc1,-2.3%,-2.8%
SMILES,Cruzain inh Det,Cruzain noTriton
CSc1nncc(/C(C)=N\Nc2ccccc2)n1,6.5%,5.8%
CC1=Nc2cc(C(=O)NCc3ccccc3Cl)ccc2Sc2c(C)ccc(C)c21,-4.0%,31.6µM*
O=S(=O)(Nc1ccc2c(c1)nc1n2CCN(Cc2ccccc2)C1)c1ccccc1,-5.0%,u
Cc1ccc(SCC(=O)Nc2ccc(N3CCN(C)CC3)c(F)c2)cc1,-0.9%,-1.0%
Cc1ccccc1Nc1ncnc2c1c(-c1ccccc1)cn2-c1ccc(F)cc1,-1.0%,-26.1%
CCOC(=O)CNC(=O)c1ccccc1,-2.2%,5.5%
COc1ccccc1S(=O)(=O)Cc1ccc(C(=O)N2CCN(c3cc(Cl)ccc3C)CC2)o1,-3.4%,u
CCCc1nc2ccccc2n2c(-c3cccc(C)c3)c3c(=O)n(C)c(=O)n(C)c3c12,-3.7%,-0.7%
COc1ccccc1N1CCN(S(=O)(=O)CCNC(=O)Cc2ccc(Cl)cc2)CC1,-3.1%,u
Cc1ccccc1C(=O)Nc1ccc(-c2nc3ccc(C(=O)c4ccccc4)cc3[nH]2)cc1,-1.9%,12.6µM*
COc1ccc(C(=O)Nc2cc(C)c(O)c(-c3nc4ccccc4s3)c2)cc1OC,0.8%,-2.4%
CCCCNC(=O)[C@@H](c1ccccc1)N1Cc2ccccc2C1=O,6.5%,5.2%
COc1cccc(CN2CC(O)=C(c3nc(-c4ccc(Cl)cc4)cs3)C2=N)c1,-9.7%,12.6µM*
CCCc1nn2c(C)c(-c3ccccc3)nc2s1,8.0%,13.3%
O=C(O)c1cc(=O)[nH]c(=S)[nH]1,-0.6%,-1.4%
Cc1ccc(CCNC(=O)c2ccc3c(=O)n(-c4ccc(C)cc4)c(=O)[nH]c3c2)cc1,1.4%,2.8%
CCOc1ccc(S(=O)(=O)NCCC(=O)OCN2C(=O)c3ccccc3C2=O)cc1,-7.3%,-7.9%
